Screening data deposited in PubChem by several laboratories.
CHT allo act: human CHT allosteric activation | CHT-expressing cells, membrane potential dye, choline EC20; stronger effect = higher value; LV-AA mutant CHT in HEK293 cells | B-score at 10 µM | actives 0.49% (n = 310,000);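 active = initial fluorescence not abnormally high and integrated response B-score, plate-corrected, over 3 SD above library mean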
Target sequence (Q9GZV3 whole entry, looked up): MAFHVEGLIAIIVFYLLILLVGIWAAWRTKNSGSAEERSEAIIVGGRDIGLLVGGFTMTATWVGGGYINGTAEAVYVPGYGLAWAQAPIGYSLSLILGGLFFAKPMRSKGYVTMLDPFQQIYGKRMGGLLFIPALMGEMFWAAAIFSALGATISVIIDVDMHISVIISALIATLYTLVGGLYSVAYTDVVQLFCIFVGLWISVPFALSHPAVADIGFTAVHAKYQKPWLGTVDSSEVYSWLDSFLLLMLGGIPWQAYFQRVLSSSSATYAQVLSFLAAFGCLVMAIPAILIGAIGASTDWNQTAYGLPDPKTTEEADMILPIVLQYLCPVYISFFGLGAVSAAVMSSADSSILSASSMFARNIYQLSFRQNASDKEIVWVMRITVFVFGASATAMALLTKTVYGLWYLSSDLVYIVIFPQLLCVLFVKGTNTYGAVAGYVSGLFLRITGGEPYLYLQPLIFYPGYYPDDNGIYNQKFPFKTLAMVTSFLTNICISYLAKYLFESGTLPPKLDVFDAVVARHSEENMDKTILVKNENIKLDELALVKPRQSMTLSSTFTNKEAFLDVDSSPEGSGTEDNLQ
CHT block: inhibitors of human choline transporter CHT; Q9GZV3; CHT-expressing cells, membrane potential dye, choline response; stronger effect = lower value; B-score at 10 µM; actives 0.86% (n = 310,000); AID 488975;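 active = B-score over 3 SD under the library average, and starting fluorescence ratio not unusually high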;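 also: choline stimulus applied at its EC90 after an EC20 pre-addition; B-score computed on integrated fluorescence ratio after choline addition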
SUMO Mot1 rescue: inhibitors of SUMOylation pathway: yeast Mot1-301 growth rescue; S. cerevisiae Mot1-301 growth rescue, ATP luminescence, 38.5C; percent above DMSO median, 100 means doubled; growth rescue, % at 18.8 µM; actives 1% (n = 320,000);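 active = every valid replicate shows activation above 250% relative to neutral control wells; inactive = the rest, any valid replicate at or below 250%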
NALP3 yeast inh: blocks the NALP3 inflammasome reconstituted in yeast. inhibition, % at 10 µM. actives 0.39% (n = 330,000). Yeast reconstituted NLRP3/ASC/caspase-1, beta-gal luminescence, 24 h. AID 2825;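 active = inhibition of 50% or more; inactive = inhibition below 50%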
A1 inh: inhibitors of the anti-apoptotic protein A1, read as caspase activation; MEF A1-2A-BIM cells, Caspase-Glo 3/7 luminescence, 3 h; percent of clofoctol response, vehicle zero; caspase activation, % (concentration not given with the values); actives 0.066% (n = 330,000);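 active = over half of replicate activation scores above 10%, or exactly half above 10 with the replicate mean above 10; inconclusive = replicate mean below 10 yet half the replicates above 10; inactive = over half of replicates below 10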
NALP1 inh: inhibitors of NALP1 inflammasome in yeast. S. cerevisiae NALP1/ASC/caspase-1 growth, X-gal OD620, 72 h. inhibition, % at 10 µM. actives 0.61% (n = 280,000); in the data active = inhibition mostly above about 24%, no sharp cut-off; inactive = mostly below about 32%
CHT block conf: confirmation of human choline transporter CHT inhibitors; CHT activity remaining % of control (stronger effect = lower value), % at 10 µM; AID 493221; shares compounds with CHT block; actives 70% (n = 2,400); CHT-expressing cells, choline membrane potential dye; LV-to-AA substituted CHT, HEK293 cells;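 active = choline transporter activity left, mean of duplicates at 10 µM, below buffer-only control mean minus 3 SD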;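 also: depolarization triggered by choline at its EC90 following an EC20 pre-addition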
HEK293 CHT ctr: CHT inhibitor counter-screen hit in parental HEK293 cells. shares compounds with CHT block. membrane potential dye, choline response; active = decrease or increase beyond buffer ±3SD. membrane potential ratio readout (active if shifted either direction beyond buffer ±3SD; no single direction) at 10 µM. actives 4% (n = 2,400);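 also: parental cells lack the transporter so any hit is non-specific; ratio is peak minus trough fluorescence over baseline after EC90 choline challenge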
Of the large screens only hits and unclear results are named; the others gave an inactive call (follow-up assays come after a bar, where shown). Sampled rows, rich in hits. Any-hit rate of the full collection: about 3%.

O=C(C[n+]1cccc(Br)c1)c1ccccc1	CHT block -6 | CHT block conf 18% | HEK293 CHT ctr inactive
CCOc1cc(Br)ccc1S(=O)(=O)NCc1ccccc1	CHT block -6.26 | CHT block conf inactive | HEK293 CHT ctr inactive
Cc1cc(C)c(Cn2c3ccccc3c3cnn(CC(=O)NCCN4CCOCC4)c(=O)c32)c(C)c1	CHT block -12 | CHT block conf 15% | HEK293 CHT ctr inactive
CCOC(=O)c1c(C)oc2c1cc(O)c1ccccc12	none
C[C@@]12C(=O)Nc3ccc(Br)cc3C(=O)N1[C@H]1c3cc(Cl)ccc3OC[C@@H]1[C@@H]2c1ccccc1	none (no result: NALP1 inh)
CCc1ccc(-n2c(SCc3c(C)noc3C)nnc2-c2ccncc2)cc1	CHT block -5.1 | CHT block conf inactive | HEK293 CHT ctr inactive
CSc1ccccc1C(=O)N(C)Cc1ccccc1	none
CC1CCN(CCc2nc3cc(NC(=O)COc4ccc(Cl)cc4)ccc3n2C)CC1	none
Cc1c(NS(=O)(=O)c2ccc(Br)cc2)c(=O)n(-c2ccccc2)n1C	none
CCOc1cc(/C=C2/C(=O)ON=C2C)cc(Br)c1O	CHT block -9.6 | CHT block conf 42% | HEK293 CHT ctr inactive
Cc1cc(NS(=O)(=O)c2ccc(NC(=O)/C=C/c3c(F)cccc3Cl)cc2)nc(C)n1	CHT block -5.68 | CHT block conf 31.2% | HEK293 CHT ctr inactive
CC1(C)NC(=O)N(CCC(=O)Nc2cc(C(F)(F)F)ccc2Cl)C1=O	none (no result: CHT allo act, CHT block, NALP1 inh)
Cc1nc(NC(=O)CCN2C(=O)C3CC=CCC3C2=O)sc1C (configuration not stated)	none
CCn1c(SCc2nc3scc(-c4ccccc4)c3c(=O)[nH]2)nnc1-c1cccs1	CHT block -7.3 | CHT block conf inactive | HEK293 CHT ctr inactive
Cc1ccc(S(=O)(=O)N2CCN(C(=O)CN3C(=O)c4ccc([N+](=O)[O-])cc4C3=O)CC2)c(C)c1	none (no result: NALP1 inh)
CCNc1nc2ccccc2[nH]1	none
Cc1cc(C)nc(SC2=CS(=O)(=O)c3ccccc32)n1	none
CC(NS(=O)(=O)OCC(Cl)(Cl)Cl)c1ccc(Br)cc1 (configuration not stated)	CHT block -5.18 | CHT block conf 67.3% | HEK293 CHT ctr inactive
Cc1ccc2c(c1)N(CC(=O)NCCC1=CCCCC1)C(=O)c1cccnc1O2	none
C[C@H](NC(=O)c1ccco1)C(=O)NNC(=O)COc1cccc(C(F)(F)F)c1	none (no result: CHT allo act, CHT block, NALP1 inh)
CCOc1cc(/C=C2\C(=O)ON=C2c2ccccc2)cc(Br)c1O	CHT block -5.6 | CHT block conf 44% | HEK293 CHT ctr inactive
Cc1ccc(CSc2nnc(CCNC(=O)OC(C)(C)C)o2)cc1	CHT block -5.3 (no result: NALP1 inh) | CHT block conf 69% | HEK293 CHT ctr inactive
COc1ccc(-c2nc(/C=C3\C(C)=Nc4ccccc43)c(O)o2)cc1	none
CCCCC1=CC2=C(c3ccco3)C(=O)C(C)(OC(=O)c3ccc(OC)cc3)C(=O)C2=CN1C1CC1 (configuration not stated)	none (no result: NALP1 inh)
O=C(Cn1cnc2scc(-c3ccc(Cl)cc3)c2c1=O)N1CCOCC1	none (no result: NALP1 inh)
O=C(C[n+]1cccc(Br)c1)c1cccs1	CHT block -9.2 | CHT block conf 26% | HEK293 CHT ctr inactive
CCOC(=O)c1ccc(NS(=O)(=O)c2ccc3c(c2)NC(=O)CCS3)cc1	CHT block -5.1 | CHT block conf 64% | HEK293 CHT ctr inactive
CCOC(=O)c1nc(Nc2ccc(N3CCC(C)CC3)cc2)c2ccccc2n1	none
CCc1ccccc1NC(=O)c1ccc(CN2CCC(Cc3ccccc3)CC2)cc1	CHT block -9.6 | CHT block conf 48% | HEK293 CHT ctr inactive
COc1ccc(CCNc2nc(-c3ccc(O)cc3)cs2)cc1OC	CHT block -5 | CHT block conf inactive | HEK293 CHT ctr inactive
O=C(NC1CCCCCCC1)c1ccc(S(=O)(=O)N2CCCC2)cc1	CHT block -10.6 | CHT block conf 43.5% | HEK293 CHT ctr inactive
O=C(C[n+]1cccc(Br)c1)c1ccc(-c2ccccc2)cc1	CHT block -15 | CHT block conf -0.8% | HEK293 CHT ctr inactive
CSc1ccccc1NC(=O)CN1CCN(S(=O)(=O)c2ccccc2[N+](=O)[O-])CC1	none (no result: CHT allo act, CHT block, NALP1 inh)
CN1C(=O)C(CC(=O)NCCc2ccccc2)N(NC(=O)c2ccc(Cl)cc2)C1=S (configuration not stated)	CHT block -12 | CHT block conf inactive | HEK293 CHT ctr inactive
O=C(O)c1ccc(CSc2nnc(-c3ccncc3)n2-c2ccc(Cl)cc2)cc1	none
O=S(=O)(Nc1ccc(F)cc1)c1cccc2nsnc12	none
Cc1ccccc1NC(=O)c1ccc(CN2CCc3ccccc3C2)cc1	none
O=C(COC(=O)Cc1cccs1)Nc1ccccc1Cl	CHT block -5.5 | CHT block conf inactive | HEK293 CHT ctr inactive
CC1=NOC(=O)/C1=C/c1ccc(O)c(Br)c1	CHT block -9.6 | CHT block conf 21% | HEK293 CHT ctr inactive
COc1ccc(C(=O)C2CCCN(C(=O)c3ccc(CSC)o3)C2)cc1F (configuration not stated)	none
C[C@H](C[C@H](O)[C@H]1OC1(C)C)C1=C2C[C@H](O)C3[C@@]4(C)CCC(=O)C(C)(C)C4CC[C@]3(C)[C@@]2(C)CC1 (some centres not stated)	none (no result: CHT allo act, CHT block, NALP1 inh)
CCS(=O)(=O)C1=NN2C(=N)/C(=C\c3ccc(SCc4ccco4)o3)C(=O)N=C2S1	none (no result: CHT allo act, CHT block, SUMO Mot1 rescue, NALP3 yeast inh, A1 inh)
CCOC(=O)NC(=O)/C(C#N)=N/Nc1c(F)cccc1F	none
Cc1ccccc1C(=O)NNC(=S)NC(=O)c1ccc(Cl)cc1Cl	CHT block -9.3 | CHT block conf 45% | HEK293 CHT ctr inactive
C/C(=N\NC(=O)c1nnn(-c2nonc2N)c1CN1CCc2ccccc21)c1ccccc1O	none
